The values that follow come from PubChem BioAssay (EPA / NIEHS).

“And” between values parts separate entries of the source, which are not always exact repeats. Identical values can stand only once. Records with an inconclusive call do not appear. The source holds several records for some structures; these can differ, active in one and inactive in another. The source made the active and inactive calls. How the source made its calls, unless noted: active means hit-call score of the fitted dose curve at least 0.9, where 1 is the maximum; inactive means score below 0.9.

Read-out in assay [1]: Monocyte Chemoattractant Protein-1 (MCP1), CCL2 (gene 6347)
Briefly: BSK_LPS_MCP1: BioMAP Diversity Plus: LPS Assay for Monocyte Chemoattractant Protein-1 (MCP1) Biomarker Activity (AID 2283081).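 On AC50: secreted MCP-1 protein quantified by ELISA in culture supernatant.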 As to conditions: primary human HUVEC with PBMC; actives raise or lower the signal. In outline:
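LPS-stimulated HUVEC/PBMC co-culture; chemical, 24 h; MCP-1 by ELISA; bidirectional fit vs DMSO; cytotoxicity via SRB (0.1% stain, 10% TCA fix, 560 nm) in parallel wells.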

Assay [2] is described as follows: BSK_LPS_PGE2: BioMAP Diversity Plus: LPS Assay for Prostaglandin E2 (PGE2) Biomarker Activity (AID 2283082).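 On AC50: secreted prostaglandin E2 measured by ELISA in LPS-stimulated co-culture.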 The settings on record: primary human HUVEC with PBMC; actives raise or lower the signal. In outline:
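LPS-activated HUVEC/PBMC co-culture; cmpd dosed, 24 h; PGE2 by ELISA; bidirectional fit vs DMSO; SRB (0.1%, TCA-fixed, 560 nm) in parallel plates for overt cytotox.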

Read-out in assay [3]: Macrophage colony-stimulating factor (MCSF), CSF1 (gene 1435)
Nature of the assay: BSK_LPS_MCSF: BioMAP Diversity Plus: LPS Assay for Macrophage colony-stimulating factor (MCSF) Biomarker Activity (AID 2283083). The settings on record: primary human HUVEC with PBMC; actives raise or lower the signal. In outline:
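Compound is added to a human vascular primary co-culture of umbilical vein endothelium and blood mononuclear cells. After 24 h, M-CSF is quantified by ELISA. Signal changes are fitted in both directions against DMSO.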

Read-out in assay [4]: Tissue Factor, F3 (gene 2152)
Briefly: BSK_LPS_TissueFactor: BioMAP Diversity Plus: LPS Assay for Tissue Factor Biomarker Activity (AID 2283084). As to conditions: primary human HUVEC with PBMC; actives raise or lower the signal. In outline: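 In this co-culture system of umbilical vein endothelium with PBMC, stimulated with LPS, cell-surface CD142 is detected by ELISA at 24 h. Endpoint values derive from bidirectional fitting, DMSO serving as baseline.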

Read-out in assay [5]: Vascular cell adhesion molecule 1 (VCAM1), VCAM1 (gene 7412)
Briefly: BSK_LPS_VCAM1: BioMAP Diversity Plus: LPS Assay for Vascular cell adhesion molecule 1 (VCAM1) Biomarker Activity (AID 2283086). The settings on record: primary human HUVEC with PBMC; actives raise or lower the signal. In outline: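 HUVEC + PBMC co-culture, LPS system; compound 24 h; VCAM-1 by ELISA; bidirectional fit vs DMSO control; parallel SRB (0.1%, TCA-fixed, 560 nm) for cytotoxicity.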

Read-out in assay [6]: CD38, CD38 (gene 952)
Nature of the assay: BSK_SAg_CD38: BioMAP Diversity Plus: SAg Assay for CD38 Biomarker Activity (AID 2283087). As to conditions: primary human HUVEC with PBMC; actives raise or lower the signal. In outline:
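Human HUVEC plus PBMC co-culture stimulated with superantigen; CD38 measured by ELISA 24 h after chemical dosing. Fluorescence read-out, bidirectional fit against DMSO; cytotoxicity tracked in parallel by SRB and Alamar Blue.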

Read-out in assay [7]: CD40, CD40 (gene 958)
Briefly: BSK_SAg_CD40: BioMAP Diversity Plus: SAg Assay for CD40 Biomarker Activity (AID 2283088). The settings on record: primary human HUVEC with PBMC; actives raise or lower the signal. In outline: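 Fluorescence ELISA read-out of CD40 from umbilical vein endothelium plus peripheral blood mononuclear cells, sampled 24 h after dosing. Values come from bidirectional curve fitting with DMSO as baseline.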

Read-out in assay [8]: CD69, CD69 (gene 969)
Nature of the assay: BSK_SAg_CD69: BioMAP Diversity Plus: SAg Assay for CD69 Biomarker Activity (AID 2283089).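 On AC50: cell surface CD69 protein quantified by ELISA with fluorescence detection.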 As to conditions: primary human HUVEC with PBMC; actives raise or lower the signal. In outline: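 ELISA, fluorescence read-out: CD69 on human umbilical vein endothelial cell + PBMC co-culture, 24 h post-dosing. Gain or loss of signal fitted bidirectionally against DMSO baseline.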

Read-out in assay [9]: Monocyte Chemoattractant Protein-1 (MCP1), CCL2 (gene 6347)
Nature of the assay: BSK_SAg_MCP1: BioMAP Diversity Plus: SAg Assay for Monocyte Chemoattractant Protein-1 (MCP1) Biomarker Activity (AID 2283090). As to conditions: primary human HUVEC with PBMC; actives raise or lower the signal. In outline:
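MCP-1 levels in the endothelial–PBMC SAg co-culture were quantified by ELISA at 24 h post-dosing; both increases and decreases versus DMSO scored. Cytotoxicity monitored by SRB total protein in parallel cultures.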

Read-out in assay [10]: E-selectin (Homo sapiens) (UniProt P16581)
Nature of the assay: BSK_SAg_Eselectin: BioMAP Diversity Plus: SAg Assay for Eselectin Biomarker Activity (AID 2283091). As to conditions: primary human HUVEC with PBMC; actives raise or lower the signal. In outline:
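Primary human endothelial cells and peripheral blood mononuclear cells were co-cultured and exposed to chemical for 24 hours. E-selectin levels were then quantified by ELISA, with bidirectional curve fitting normalised to DMSO controls.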

Assay [11] is described as follows: BSK_SAg_PBMCCytotoxicity: PBMC Cytotoxicity Assessment in the BioMAP Diversity Plus: SAg Assay (AID 2283093).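 Further: PBMC viability measured as Alamar Blue reduction fluorescence at 546/580 nm; fitted both ways against DMSO so a hit may be loss or gain of signal.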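 On AC50: PBMC superantigen activated with SEB plus TSST-1 one hour after compound addition.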 The settings on record: primary human HUVEC with PBMC. In outline: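 HUVEC/PBMC co-culture; PBMC exposed to chemical 1 h before SEB and TSST-1 activation (20 ng/mL each), incubated 90 h, then Alamar Blue 6 h, fluorescence 546/580 nm. Bidirectional fit versus DMSO baseline.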

Read-out in assay [12]: Interleukin-8 (IL8), CXCL8 (gene 3576)
Nature of the assay: BSK_SAg_IL8: BioMAP Diversity Plus: SAg Assay for Interleukin-8 (IL8) Biomarker Activity (AID 2283094). The settings on record: primary human HUVEC with PBMC; actives raise or lower the signal. In outline:
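ELISA read-out of IL-8 in a primary human vascular co-culture (umbilical vein endothelium plus PBMC), taken 24 h after compound addition. Values derive from bidirectional fits against DMSO negative controls.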

Assay [13] is described as follows: BSK_SAg_Proliferation: Cell Proliferation Assessment in the BioMAP Diversity Plus: SAg Assay (AID 2283095).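 Further: relative cell number as total protein by SRB absorbance in sub-confluent culture.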 As to conditions: primary human HUVEC with PBMC. In outline:
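Cells (endothelium plus PBMC, human primary) were dosed with chemical, cultured 96 h, fixed in 10% TCA and stained with 0.1% SRB. Absorbance at 560 nm gave relative protein, fitted bidirectionally relative to DMSO.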

The nature of assay [14]: BSK_SAg_SRB: Viability Assessment in the BioMAP Diversity Plus: SAg Assay (AID 2283096).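 Further: cells read one day after compound addition; hits may be either gain or loss of signal compared with DMSO.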 The settings on record: primary human HUVEC with PBMC. In outline:
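Human umbilical vein endothelial cells co-cultured with PBMC, read 24 h after compound dosing. Total protein measured by sulforhodamine B staining (0.1% SRB after 10% TCA fixation, absorbance 560 nm); bidirectional fit versus DMSO baseline.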

Read-out in assay [15]: Tumor necrosis factor (Homo sapiens) (UniProt P01375)
Nature of the assay: BSK_LPS_TNFa: BioMAP Diversity Plus: LPS Assay for Tumour Necrosis Factor alpha (TNFa) Biomarker Activity (AID 2283085). The settings on record: primary human HUVEC with PBMC; actives raise or lower the signal. In outline: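 Read-out is ELISA of TNFa in primary human endothelial cell–PBMC co-cultures at 24 h after compound. Activity in either direction was fitted against DMSO.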

Assay [16] has as its target human CYP19A1, CYP19A1 (gene 1588) (UniProt P11511). Nature of the assay: NVS_ADME_hCYP19A1: NovaScreen (NVS) CYP450-related Enzyme Activity (ADME) Assay for human CYP19A1 (AID 2283098; active means hit-call score of the fitted dose curve at least 0.9, where 1 is the maximum;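 further: potency for inhibitors seen as loss of fluorescent enzyme signal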). In outline:
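Recombinant enzyme in a cell-free format, read 0.5 h after dosing by fluorescence from a fluorogenic substrate. Loss of signal was fitted against acetonitrile as baseline. Primary screen in duplicate at 10 uM, actives then tested in concentration series.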

Assay [17] deals with human CYP2B6, CYP2B6 (gene 1555) (UniProt P20813). Nature of the assay: NVS_ADME_hCYP2B6: NovaScreen (NVS) CYP450-related Enzyme Activity (ADME) Assay for human CYP2B6 (AID 2283101; active means hit-call score of the fitted dose curve at least 0.9, where 1 is the maximum). In outline: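 Fluorescence-based enzyme activity of recombinant human CYP2B6, measured 1 h post-dose against acetonitrile vehicle baseline. Screened at a single concentration of 10 uM in duplicate before concentration-response follow-up.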

Read-out in assay [18]: Monokine induced gamma interferon (MIG), CXCL9 (gene 4283)
Nature of the assay: BSK_SAg_MIG: BioMAP Diversity Plus: SAg Assay for Monokine induced gamma interferon (MIG) Biomarker Activity (AID 2283092). The settings on record: primary human HUVEC with PBMC; actives raise or lower the signal. In outline: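 ELISA readout of MIG/CXCL9; primary human umbilical vein endothelial cells co-cultured with peripheral blood mononuclear cells; 24 h post-dose; gain/loss fit vs DMSO baseline.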

Assay [19] addresses human CYP2A6, CYP2A6 (gene 1548) (UniProt P11509). Briefly: NVS_ADME_hCYP2A6: NovaScreen (NVS) CYP450-related Enzyme Activity (ADME) Assay for human CYP2A6 (AID 2283099; active means hit-call score of the fitted dose curve at least 0.9, where 1 is the maximum). In outline:
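Recombinant human CYP2A6 from insect cells was incubated with chemical for 0.5 h and activity read by fluorescence. Single-concentration duplicates at 10 uM preceded concentration-response testing to 20 uM, with activity referenced to acetonitrile.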

What is called AC50 is the midpoint of the concentration-response curve, whichever way the signal moves.

Chain of E-selectin (Homo sapiens) (P16581 whole entry, looked up): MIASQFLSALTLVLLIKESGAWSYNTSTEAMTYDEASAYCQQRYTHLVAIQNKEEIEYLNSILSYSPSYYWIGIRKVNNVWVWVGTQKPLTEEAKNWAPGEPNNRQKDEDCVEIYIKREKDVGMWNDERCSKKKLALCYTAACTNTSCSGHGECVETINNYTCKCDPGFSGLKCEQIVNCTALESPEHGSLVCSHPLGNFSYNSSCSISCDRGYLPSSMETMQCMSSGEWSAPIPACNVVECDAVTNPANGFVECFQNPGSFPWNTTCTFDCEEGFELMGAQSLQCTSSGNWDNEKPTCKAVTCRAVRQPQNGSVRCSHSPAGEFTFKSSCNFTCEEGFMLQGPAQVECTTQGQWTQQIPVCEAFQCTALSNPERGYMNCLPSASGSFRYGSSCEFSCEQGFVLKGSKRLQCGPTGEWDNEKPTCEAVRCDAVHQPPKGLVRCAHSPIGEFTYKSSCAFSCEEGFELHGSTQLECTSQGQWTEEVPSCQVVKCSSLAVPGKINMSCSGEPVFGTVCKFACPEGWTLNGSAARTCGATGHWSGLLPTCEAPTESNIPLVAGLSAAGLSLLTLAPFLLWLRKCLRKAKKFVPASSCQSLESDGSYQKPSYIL
Chain of Tumor necrosis factor (Homo sapiens) (P01375 whole entry, looked up): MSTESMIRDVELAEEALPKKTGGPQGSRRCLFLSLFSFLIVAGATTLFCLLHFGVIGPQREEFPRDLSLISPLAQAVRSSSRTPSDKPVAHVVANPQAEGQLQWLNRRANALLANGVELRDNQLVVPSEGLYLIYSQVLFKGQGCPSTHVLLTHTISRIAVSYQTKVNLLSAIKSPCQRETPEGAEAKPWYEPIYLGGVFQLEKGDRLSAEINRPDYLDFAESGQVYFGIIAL
Chain of human CYP2B6, CYP2B6 (gene 1555) (P20813 whole entry, looked up): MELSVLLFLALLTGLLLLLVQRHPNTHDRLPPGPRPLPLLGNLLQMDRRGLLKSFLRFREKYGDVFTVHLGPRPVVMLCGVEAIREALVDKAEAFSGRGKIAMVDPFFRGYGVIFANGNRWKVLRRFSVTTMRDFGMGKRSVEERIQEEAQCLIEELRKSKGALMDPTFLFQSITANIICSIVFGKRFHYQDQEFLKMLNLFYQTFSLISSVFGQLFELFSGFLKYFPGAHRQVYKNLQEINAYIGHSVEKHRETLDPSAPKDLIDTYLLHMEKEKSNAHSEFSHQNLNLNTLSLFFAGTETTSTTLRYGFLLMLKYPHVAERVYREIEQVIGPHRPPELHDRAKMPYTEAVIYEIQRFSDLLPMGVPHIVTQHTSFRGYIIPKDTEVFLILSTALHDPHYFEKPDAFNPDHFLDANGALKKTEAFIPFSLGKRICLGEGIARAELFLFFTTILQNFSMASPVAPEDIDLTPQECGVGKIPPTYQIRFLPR
Chain of human CYP2A6, CYP2A6 (gene 1548) (P11509 whole entry, looked up): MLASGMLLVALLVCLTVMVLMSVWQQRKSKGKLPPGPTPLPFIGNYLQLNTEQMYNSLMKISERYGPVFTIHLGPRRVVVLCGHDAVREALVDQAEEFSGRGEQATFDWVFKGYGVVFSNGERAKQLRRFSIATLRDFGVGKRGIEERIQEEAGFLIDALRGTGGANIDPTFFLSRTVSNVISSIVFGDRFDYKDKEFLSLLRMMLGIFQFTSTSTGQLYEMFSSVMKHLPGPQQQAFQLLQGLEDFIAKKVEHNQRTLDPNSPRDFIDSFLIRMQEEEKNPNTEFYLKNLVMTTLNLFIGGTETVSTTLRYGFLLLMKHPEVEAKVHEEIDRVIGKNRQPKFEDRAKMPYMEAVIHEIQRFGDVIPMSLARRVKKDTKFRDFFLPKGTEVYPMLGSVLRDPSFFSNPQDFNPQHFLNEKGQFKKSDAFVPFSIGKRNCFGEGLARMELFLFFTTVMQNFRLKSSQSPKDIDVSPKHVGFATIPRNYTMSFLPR
Chain of human CYP19A1, CYP19A1 (gene 1588) (P11511 whole entry, looked up): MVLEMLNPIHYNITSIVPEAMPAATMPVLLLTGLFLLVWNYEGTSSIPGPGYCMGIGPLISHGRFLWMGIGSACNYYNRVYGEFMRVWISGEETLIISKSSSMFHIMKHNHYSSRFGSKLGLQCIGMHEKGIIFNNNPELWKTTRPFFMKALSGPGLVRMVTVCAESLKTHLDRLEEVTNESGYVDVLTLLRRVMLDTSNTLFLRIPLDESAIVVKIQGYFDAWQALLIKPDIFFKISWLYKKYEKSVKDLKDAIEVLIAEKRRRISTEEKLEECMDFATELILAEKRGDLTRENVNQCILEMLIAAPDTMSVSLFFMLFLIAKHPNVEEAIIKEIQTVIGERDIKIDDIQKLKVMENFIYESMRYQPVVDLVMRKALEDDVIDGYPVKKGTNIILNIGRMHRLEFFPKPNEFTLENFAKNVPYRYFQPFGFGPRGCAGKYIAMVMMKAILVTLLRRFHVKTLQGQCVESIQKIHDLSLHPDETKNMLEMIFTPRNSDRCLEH

Consider `O=C(O)C(F)(F)C(F)(F)C(F)(F)C(F)(F)C(F)(F)C(F)(F)C(F)(F)C(F)(F)F`, for which the half-maximal activity concentration (AC50) is 47.9 µM (active) and 58.4 µM (active) in assay [1]; 20 µM (active) and 19.9 µM (active) and 14.8 µM (active) in [2]; 51.5 µM (active) and 54.3 µM (active) in assay [5]; 49.6 µM (active) and 47 µM (active) in assay [6]; 30 µM (active) in assay [7]; 42.7 µM (active) and 43.5 µM (active) in assay [8]. The AC50 in assay [9] was 47.6 µM (active); in assay [12], 44.1 µM (active) and 55.1 µM (active); in assay [13], 55.2 µM (active); in assay [14], 51 µM (active) and 55 µM (active). Moreover, the result in [1], in [3], in assay [4], in assay [5], in [6] and in [7] was inactive. In addition, the outcome in assay [8], in [9], in assay [10], in assay [11], in [12] and in assay [13] was inactive. Moreover, the outcome in [14] was inactive.

Consider `CCOCCOC(C)=O`, for which the result in [1], in [2], in assay [3], in assay [4], in assay [15] and in assay [5] was inactive. The outcome in [6], in assay [7], in [8], in [9], in assay [10] and in assay [11] was inactive. Further, the outcome in assay [12], in [13] and in assay [14] was inactive.

For `Oc1ccc(C(c2ccc(O)cc2)(C(F)(F)F)C(F)(F)F)cc1`, the AC50 in assay [1] was 27.5 µM (active); in assay [2], 19.6 µM (active); in [3], 20.1 µM (active); in assay [4] it was 37.9 µM (active); in assay [15], 21.5 µM (active); in assay [5], 23.9 µM (active). Moreover, the AC50 is 20.6 µM (active) in assay [6]; 18.3 µM (active) in [7]; 26.6 µM (active) in assay [8]; 26.5 µM (active) in assay [9]; 19.8 µM (active) in assay [10]; 20.7 µM (active) in [11]. For the same compound, the concentration at half-maximal activity (AC50) in assay [12] was 18.1 µM (active); in assay [14], 22.6 µM (active); in assay [16], 7.19 µM (active); in [17], 4.71 µM (active).

As to `COc1ccc(O)c(C(C)(C)C)c1`, the outcome in [1], in [3], in [4], in assay [15], in assay [5] and in [6] was inactive. The result in assay [7], in [8], in assay [9], in assay [10], in assay [18] and in assay [11] was inactive. The result in [12], in assay [13], in [14], in assay [19] and in [17] was inactive. The AC50 in assay [2] is 1.71 µM (active) and 2.48 µM (active) and 4.59 µM (active); in assay [7] it was 28.9 µM (active); in [11], 20 µM (active).

For the compound `c1ccc(-c2ccccc2)cc1`, the result in assay [1], in assay [2], in assay [3], in assay [4], in assay [15] and in assay [5] was inactive. The result in assay [6], in [7], in assay [8], in assay [9], in [10] and in [11] was inactive. The outcome in assay [12], in [13] and in [14] was inactive.

For the compound `Cc1cc(O)ccc1Cl`, the outcome in assay [1], in assay [2], in assay [3], in assay [4], in assay [15] and in [5] was inactive. Moreover, the outcome in [6], in assay [7], in assay [8], in [9], in [10] and in [11] was inactive. Besides, the outcome in [12], in assay [13] and in assay [14] was inactive.
